Screening data (PubChem)
The list is not random: actives were taken first. Their share in the collection is about 4.4%.
tim10-1 inh = growth inhibitors of tim10-1 mutant yeast | S. cerevisiae tim10-1 ts strain growth, BacTiter-Glo, 24 h | inhibition, % at 20 µM | 2.2% of 330,000 active | AID 463190;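 active = inhibition of at least 40%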;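 note: mutant grown at 25 °C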
TIM10 inh = growth inhibitors of TIM10 yeast strain; S. cerevisiae TIM10 strain growth, BacTiter-Glo luminescence, 24 h; inhibition, % at 10 µM; 1.4% of 330,000 active; AID 463195;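 active = inhibition of 40% or more at the single tested concentration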;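 note: wild-type TIM10 isogenic control strain grown at permissive 25 °C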
PfHsp90 yeast 2 = growth inhibition of yeast expressing Plasmodium Hsp90; S. cerevisiae expressing PfHsp90, BacTiter-Glo ATP, 48 h; yeast lacking PDR1 and PDR3 efflux regulators; inhibition, % at 9.4 µM; 0.32% of 310,000 active;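 active = every replicate shows inhibition above about 80%, whatever the replicate mean, limit read from the data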
tim23-1 inh = growth inhibitors of tim23-1 mutant yeast; inhibition, % at 20 µM; AID 463212; 1.3% of 330,000 active; S. cerevisiae tim23-1 growth, BacTiter-Glo luminescence, 24 h;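 active = growth inhibition of the mutant yeast at or above 50%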;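 note: temperature-sensitive mutant grown at 25 °C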
SKKanGAS inh = blocks kanamycin growth of S. pyogenes SKKanGAS strain; BacTiter-Glo, 6 h; inhibition, % at 7.5 µM; 1.3% of 300,000 active; AID 1662;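 active = mean replicate score, as percent of positive control median, at least 50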;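 note: strain carries kanamycin resistance gene driven by streptokinase promoter and grows in 40 µg/ml kanamycin; loss of luminescence reflects streptokinase promoter inhibition or plain growth inhibition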
TIM10 conf = TIM10 yeast growth inhibition, confirmed | shares compounds with TIM10 inh | S. cerevisiae tim10 strain growth, BacTiter-Glo luminescence, 24 h | inhibition, % at 10 µM | 63% of 4,600 active | AID 463215;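 active = inhibition of yeast growth at or above a set limit in either of two replicates at 10 µM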; note: this counterscreen used the strain with wild-type TIM10
Hits are given with their value; – = inactive; · = no result given.

SMILES	tim10-1 inh	TIM10 inh	PfHsp90 yeast 2	tim23-1 inh	SKKanGAS inh	TIM10 conf
C/C(=N\NC(=S)Nc1cccc(C)c1)c1cccc(N)c1	–	–	–	–	–	·
CCOc1ccc(C(=O)NCC(=O)OCc2nnc(-c3ccccc3)o2)cc1OCC	–	50	–	–	·	–
O=C(Cc1c(F)cccc1Cl)OCC(=O)N1CCN(c2ccccc2)CC1	–	–	–	–	·	·
CCc1cccc2c(C(=O)CN3C(=O)N(C)C4(CCCCC4)C3=O)c[nH]c12	–	–	–	–	·	·
CC(OC(=O)CN(C)S(=O)(=O)c1ccc(Cl)cc1)C(=O)Nc1ncc(Cl)cc1Cl (stereo unspecified)	–	–	–	–	–	·
Cc1ccc(-c2[nH]ncc2C(=O)c2ccccc2C)c(O)c1	–	–	–	–	–	·
C/C(=N\NC(=S)Nc1ccc(F)cc1)c1ccc2c(c1)OCCO2	–	44	–	–	–	51
Cc1nn(-c2ccccc2)c(C)c1/C=C1\C(=O)N(C)C(=S)N1C	–	–	–	–	–	·
C=C(C)CNC(=S)N/N=C/C1=CCC2CC1C2(C)C (stereo unspecified)	–	–	–	–	–	·
O=C(Nc1cccc(O)c1)c1ccccc1	–	40	–	–	–	–
Cn1cccc1C(=O)/C(C#N)=C/c1ccc(F)cc1	–	–	–	–	–	·
CCOC(=O)c1c(C)[nH]c(C)c1C(=O)COC(=O)c1cc2ccccc2cc1OC	–	–	–	–	–	·
COC(=O)/C(=C(O)\C=C\c1ccccc1[N+](=O)[O-])c1nc2ccccc2[nH]1	–	–	–	–	–	·
Cc1ccn2c(=O)nc(SCC(=O)Nc3ccc4c(c3)OCCO4)nc2c1	–	–	·	–	–	·
COc1cc(C(=O)Oc2cccc(C=O)c2)cc(OC)c1OC	–	–	–	–	–	·
CC1=CC(C)(C)N(C(=O)CN2C(=O)CCC2=O)c2ccc(C)cc21	–	–	–	–	–	·
N#CC(Nc1ccccc1)c1ccccc1OCc1ccccc1 (stereo unspecified)	–	42	·	–	–	–
Cc1ccc(C)n1-n1c(C)nc2sc(-c3ccccc3)cc2c1=O	–	–	–	–	–	·
CCOc1ccc(OCCSc2ccc(S(=O)(=O)N3CCN(C)CC3)cn2)cc1	–	46	–	–	·	52
Cc1ccc2c(c1)C(=O)C(=O)N2c1ccc(C(F)(F)F)cc1	–	–	–	–	·	·
COC(=O)c1ccc(C(=O)OC)c(NC(=O)COC(=O)CCOc2ccc(C)cc2)c1	–	–	–	–	–	·
COc1cccc(NC(=O)COC(=O)/C=C/c2c(C)nn(-c3ccccc3)c2C)c1	–	–	–	–	·	·
CC(C)Oc1ccc(C(=O)Nc2ccc(N(C)C)cc2)cc1	–	50	–	–	–	–
O=C(COC(=O)c1ccc2ncsc2c1)Nc1ncc(Cl)cc1Cl	–	–	–	–	–	·
O=C(N/N=C/c1nn(-c2ccccc2)cc1-c1ccccc1)c1ccncc1	–	40	–	–	–	–
SMILES	tim10-1 inh	TIM10 inh	PfHsp90 yeast 2	tim23-1 inh	SKKanGAS inh	TIM10 conf
CC1CC(C)CN(S(=O)(=O)c2ccc(C(=O)N(C)Cc3ccccc3)cc2)C1 (stereo unspecified)	–	–	–	–	·	·
CCOc1ccc(C2CC(c3ccc(F)cc3)n3ncnc3N2)cc1 (stereo unspecified)	–	40	–	–	–	42
Cc1cc(NC(=S)NC(=O)C2CC2)ccc1Br	–	41	·	–	–	42
Cc1ccc2ccc(C3C(=O)c4ccccc4C3=O)nc2c1	–	61	–	–	–	66
CCOc1ccc(N2C(=O)C3C(c4ccccc4)=NN(c4ccccc4)C3C2=O)cc1 (stereo unspecified)	–	–	–	–	–	·
O=C(CSc1ncn(-c2ccccc2)n1)c1cccs1	–	48	–	–	–	–
O=C(Cn1c2ccc(F)cc2c2nc3n(c(=O)c21)CCS3)Nc1ccc(Cl)cc1F	–	41	–	–	–	34
COc1ccc(S(=O)(=O)N(Cc2nc3ccccc3c(=O)[nH]2)C2CCCC2)cc1	–	42	–	–	–	–
Cc1cnc(NC(=O)Nc2ccccc2)c(C)n1	–	–	–	–	–	·
CCN1CCN(c2ccc(S(=O)(=O)N3CCCCC3)cc2NC(=O)c2cccc(OC(F)F)c2)CC1	–	–	–	–	–	·
CCOC(=O)Nc1cccc(NC(=O)c2cc(OC)cc(OC)c2)c1	–	41	–	–	–	–
O=C(Oc1ccc(C(=S)N2CCOCC2)cc1Br)c1cc(Cl)ccc1Cl	–	47	·	–	–	–
CN(C)S(=O)(=O)c1cccc(NC(=S)NC(=O)C2CCCCC2)c1	–	41	–	–	–	35
CC(=O)Oc1oc(-c2ccccc2)nc1C=Nc1ccc(N(C)C)cc1	–	45	–	–	–	–
CCCCn1c(-c2csc3c2CCCC3)n[nH]c1=S	–	43	·	–	–	–
CCOC(=O)/C=C/C(=O)OCC(=O)NCc1ccccc1	–	42	–	–	·	–
C[N+](C)(CCOc1ccccc1)Cc1ccccc1 (tested in a mixture with another compound)	–	–	–	–	–	·
Cc1ccc(N2C(=O)N(CC(=O)Nc3ccc([N+](=O)[O-])cc3)C(=O)C2C)cc1 (stereo unspecified)	–	–	–	–	–	·
CCN(CC)C(=O)c1ccccc1NC(=O)CN1C(=O)c2ccccc2S1(=O)=O	–	–	–	–	–	·
COc1ccccc1-c1cc(C(=O)NC2CCCC2)no1	–	–	–	–	–	·
O=C(Nc1cccc(Cl)c1)Nc1cccc(Cl)c1	–	–	–	–	–	·
Cc1nc2ccc(NC(=O)c3cc(S(=O)(=O)N4CCOCC4)ccc3C)cc2s1	–	–	–	–	–	·
Cc1ccc(N2CC(O)=C(c3nc4ccccc4c(=O)[nH]3)C2=N)cc1C	–	47	–	–	–	–
CCc1ccc(NC(=O)C(=O)c2ccccc2NC(C)=O)cc1	–	–	–	–	·	·
COc1cccc(/C=C2\N=C(c3c(-c4ccccc4)noc3C)OC2=O)c1	–	47	–	–	–	–
SMILES	tim10-1 inh	TIM10 inh	PfHsp90 yeast 2	tim23-1 inh	SKKanGAS inh	TIM10 conf
CS(=O)(=O)c1sc(C#N)c2c1C(=O)CC(c1ccccc1)C2 (stereo unspecified)	–	42	–	–	–	42
O=C(CNc1ccc2ccccc2c1)N/N=C/c1ccc(OC(=O)/C=C/c2ccco2)cc1	–	41	–	–	–	36
Cn1cccc1-c1cc(C(=O)N/N=C/C=C/c2ccccc2)[nH]n1	–	–	–	–	–	·
COC(=O)Cc1c(C)c2cc(Cl)c(OC(=O)c3ccco3)cc2oc1=O	–	54	–	–	–	40
O=C(COc1ccc(-c2nnc(N3CCCCC3)c3ccccc23)cc1)N1CCCCC1	–	42	–	–	–	–
COc1cccc(/C=N/NC(=O)c2c(-c3ccccc3)noc2C)c1O	–	–	·	–	–	·
O=C1/C(=C\c2ccc(O)c(O)c2)SC(=S)N1Cc1ccccc1	–	50	122	–	–	56
Cc1c(C(=O)NCc2cccnc2)oc2ccc(S(=O)(=O)N3CCCCCC3)cc12	–	43	·	–	–	–
O=C(/C=C/c1ccccc1)Nc1ccc(S(=O)(=O)N2CCOCC2)cc1	–	46	–	–	–	44
Cc1ccc(C)c(N2CCN(C(=O)C3CCN(S(=O)(=O)c4cccc5nsnc45)CC3)CC2)c1	–	40	–	–	–	32
